Test results taken from PubChem BioAssay (NCATS).
Inconclusive results are not listed. Calls of active or inactive are those of the source. The call rests on the fitted dose curve; in most records, active means well fitted inhibition curve with a large enough effect; inconclusive means small, poorly fitted or top-dose-only effect; inactive means flat fitted curve, though single readings scatter.

Assay: Primary qHTS for inhibitors of nuclear receptor binding SET domain protein 2 (NSD2) in an isogenic RCH-ACV NSD2 p.E1099K mutant (9B) (AID 1645876); further: nearly all actives have a fitted effect of over 70% in size
Settings: RCH-ACV (leukaemia line) NSD2 E1099K (9B) viability, CellTiter-Glo, 72 h; series mostly up to 44.9 µM; activity change, negative = viability loss: at the top concentration
On the % scale 0 is the no-effect control and ±100 the full control effect.

| SMILES | activity change, negative = viability loss | outcome |
| --- | --- | --- |
| COC(=O)C1(C)CCCC2(C)c3ccc(C(C)C)cc3C(O)C(O)C12 (stereo not drawn) | -13.9% (inactive) | – |
| OC[C@@]1(O)CO[C@H](OC[C@H]2O[C@@H](OC(CCCCc3ccc(O)cc3)CCc3ccc(O)cc3)[C@H](O[C@H]3OC[C@](O)(CO)[C@H]3O)[C@@H](O)[C@@H]2O)[C@@H]1O (stereo partly drawn) | – | inactive [at 17.3 µM] |
| CC(=O)OC1CCC2(C)C(CCC3(C)C2CC=C2C4CC(C)(C)CCC4(C)CCC23C)C1(C)C(=O)O (stereo not drawn) | -7.6% [at 17.3 µM] (inactive) | – |
| COc1cc(/C=C/C(=O)O[C@@H]2C[C@](O)(C(=O)O)C[C@@H](O)[C@H]2O)ccc1O | – | inactive |
| C[C@H]1[C@H](C)CC[C@]2(C(=O)O)CC[C@]3(C(=O)O)C(=CCC4[C@@]5(C)CC[C@H](O[C@@H]6O[C@@H](C)[C@H](O)[C@@H](O)[C@H]6O)C(C)(C)C5CC[C@]43C)[C@H]12 (stereo partly drawn) | -11.2% [at 17.3 µM] (inactive) | – |
| COC(=O)C(CC1(O)c2ccccc2N2C(=O)C(CC(C)C)NC21)n1cnc2ccccc2c1=O (stereo not drawn) | -7.87% [at 17.3 µM] (inactive) | – |
| C[C@]1(O)CC[C@@H]2C(C(=O)O)=CO[C@@H](O[C@@H]3O[C@H](CO)[C@@H](O)[C@H](O)[C@H]3O)[C@@H]21 | -2.78% (inactive) | – |
| C=C(C)[C@@]1(O)C[C@@]2(C)C(=CC1=O)CC[C@@H](O)[C@@H]2C | -9.62% (inactive) | – |
| N#CC1C(=O)N=C(c2cc(Cl)ccc2O)C=C1c1cc(OCc2ccccc2)cc(OCc2ccccc2)c1 (stereo not drawn) | -5.59% (inactive) | – |
| CC12CC(c3ccoc3)OC(=O)C1CCC1(C)C2CCC(O)C1(C)O (stereo not drawn) | -11.8% (inactive) | – |
| CC1(C)CC[C@]2(C(=O)O[C@@H]3O[C@H](CO[C@@H]4O[C@H](CO[C@@H]5O[C@H](CO)[C@H](O)[C@H](O)[C@H]5O)[C@@H](O)[C@H](O)[C@H]4O)[C@@H](O)[C@H](O[C@@H]4O[C@H](CO)[C@@H](O)[C@H](O)[C@H]4O)[C@H]3O)[C@H](O)C[C@]3(C)C(=CCC4[C@@]5(C)CC[C@H](O[C@@H]6OC[C@@H](O)[C@H](O)[C@H]6O)[C@@](C)(C(=O)O)C5CC[C@]43C)[C@@H]2C1 (stereo partly drawn) | – | inactive [at 9.23 µM] |
| C/C=C(\C)C(=O)OC[C@H]1O[C@@H](O[C@H]2[C@@H](O[C@H]3O[C@H](CO)[C@@H](O)[C@H](O)[C@H]3O[C@@H]3O[C@H](CO)[C@@H](O)[C@H](O)[C@H]3O)O[C@H](COC(=O)/C(C)=C/C)[C@@H](O)[C@@H]2O)[C@H](O)[C@@H](O)[C@@H]1O | -10.2% [at 9.23 µM] (inactive) | – |
| CC1(C)CCC2(C(=O)O)C(O)CC3(C)C(=CCC4C5(C)CCC(OC6OC(CO)C(O)C(O)C6OC6OC(CO)C(O)C(O)C6OC6OCC(O)(CO)C6O)C(C)(C)C5CCC43C)C2C1 (stereo not drawn) | 3.44% [at 9.23 µM] (inactive) | – |
| COc1cc(-c2ccc(O)cc2)c(OC)c(O)c1C1=CC(=O)OC1CC(=O)O (stereo not drawn) | -15.8% (inactive) | – |
| C[C@@H]1CC[C@]2(C(=O)O)CC[C@]3(C)C(=CCC4[C@@]5(C)C[C@@H](O)[C@@H](O)C(C)(C)C5CC[C@]43C)C2[C@]1(C)O (stereo partly drawn) | -9.25% [at 17.3 µM] (inactive) | – |
| CC1(C)O[C@H]2CC(=O)OC[C@@]23C1=C(O)C(=O)[C@]1(C)C3CC[C@@]2(C)[C@H](c3ccoc3)OC(=O)[C@H]3O[C@]321 (stereo partly drawn) | 2.93% [at 17.3 µM] (inactive) | – |
| C=CC(C)(O)CC/C=C(\C)C1CC=C(C)C(=O)O1 (stereo not drawn) | -18.1% (inactive) | – |
| O=C(/C=C/c1ccc(O)c(O)c1)O[C@H]1[C@@H]2C=CO[C@@H](O[C@@H]3O[C@H](CO)[C@@H](O)[C@H](O)[C@H]3O)[C@@H]2[C@@]2(CO)O[C@@H]12 | -0.72% [at 17.3 µM] (inactive) | – |
| C[C@]1(OC(=O)/C=C\c2ccc(O)cc2)C[C@@H](O)[C@]2(O)C=CO[C@@H](O[C@@H]3O[C@H](CO)[C@@H](O)[C@H](O)[C@H]3O)C12 (stereo partly drawn) | -8.02% [at 17.3 µM] (inactive) | – |
| CC1CCC2C(C(=O)O)=CC3(O)CC(C)(C)CC123 (stereo not drawn) | -9.11% (inactive) | – |
| C=C1CC23CC(=O)C4C(CO)(CO)CCCC4(C)C2CCC1C3 (stereo not drawn) | -18.7% (inactive) | – |
| C[C@@H]1O[C@@H](O[C@@H]2[C@@H](O)[C@H](O[C@H]3[C@H](O[C@H]4CC[C@@]5(C)C(CC[C@]6(C)C5CC=C5[C@@H]7CC(C)(C)CC[C@]7(C(=O)O[C@@H]7O[C@H](CO)[C@@H](O)[C@H](O)[C@H]7O)CC[C@]56C)C4(C)C)O[C@H](C(=O)O)[C@@H](O)[C@@H]3O)OC[C@H]2O)[C@H](O)[C@H](O)[C@H]1O (stereo partly drawn) | 2.27% [at 9.23 µM] (inactive) | – |
| O=C(O)c1cc(O[C@@H]2O[C@H](CO)[C@@H](O)[C@H](O)[C@H]2O)ccc1O | 2.97% (inactive) | – |
